Only a selection was taken, and hits are over-represented in it overall.
Cycloheximide cs: counter-screen hit for Shiga toxin inhibitors, cycloheximide | AID 2314 | hit rate 12% among 300,000 | cell reporter, cycloheximide protein synthesis inhibition counterscreen | max response, %; in the data active = max response mostly above about 13%, no sharp cut-off; inactive = mostly below about 14%; also: read at 38.3 µM for the half of the compounds with a filed dose; 0% is about no effect
LmPK inhibitor: LmPK (Leishmania mexicana) enzyme inhibition; Q27686; purified LmPK, Kinase-Glo ATP luminescence, 1 h; Potency, µM (top dose mostly 57.5 µM), for inactives: top-dose activity change, negative = inhibition, usual class: inhibitors; hit rate 0.37% among 290,000; also: potency is read from the fitted curve at half-maximal effect; % is scaled to controls: 0 for no effect and ±100 for the full control effect
Target sequence (Q27686 whole entry, looked up): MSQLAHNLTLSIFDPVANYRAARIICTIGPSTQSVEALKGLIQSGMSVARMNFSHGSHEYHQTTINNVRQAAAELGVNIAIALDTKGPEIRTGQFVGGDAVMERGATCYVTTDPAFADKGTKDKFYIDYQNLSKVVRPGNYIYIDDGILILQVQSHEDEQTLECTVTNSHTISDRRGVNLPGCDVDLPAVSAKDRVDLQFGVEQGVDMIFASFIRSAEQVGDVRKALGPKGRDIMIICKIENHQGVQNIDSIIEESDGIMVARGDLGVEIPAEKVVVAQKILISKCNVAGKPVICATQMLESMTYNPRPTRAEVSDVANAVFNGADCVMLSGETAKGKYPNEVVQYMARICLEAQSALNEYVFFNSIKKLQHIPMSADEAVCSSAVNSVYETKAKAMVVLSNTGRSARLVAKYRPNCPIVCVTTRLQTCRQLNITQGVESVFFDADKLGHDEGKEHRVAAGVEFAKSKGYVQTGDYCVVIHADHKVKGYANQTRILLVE
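Purified LmPK (0.1 nM) converted ADP (0.1 mM) to ATP with PEP (0.5 mM) in imidazole buffer pH 7.2 with KCl and MgCl2, 1 h at room temperature. ATP was read by Kinase-Glo luminescence; data normalized to uninhibited and no-enzyme controls.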
RE007 growth inh: less growth of the S. pombe RE007 Vpr strain. S. pombe RE007 Vpr strain, BacTiter-Glo ATP luminescence, 24 h. Potency, µM (top dose mostly 92.2 µM), for inactives: at the highest dose activity change, negative = less growth, usual class: inhibitors. hit rate 0.21% among 360,000; active = well fitted falling curve with a large enough effect; inconclusive = small, poorly fitted or top-dose-only effect; inactive = no such curve, though single readings can be large or run the other way; also: potency is read from the fitted curve at half-maximal effect; % is scaled to controls: 0 for no effect and ±100 for the full control effect; nearly all actives have a fitted effect of over 50% in size
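Fission yeast RE007 carrying one integrated HIV-1 vpr copy, seeded at OD 0.01 in PMG+AL medium with 23 nL pinned compound. Grown 24 h at 30 degrees; viability read by BacTiter-Glo luminescence after 5 min.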
FBPA Giardia inh: inhibitors of Giardia lamblia fructose-1,6-bisphosphate aldolase. A8B2U2. purified Giardia FBPA. Potency, µM (series often up to 59.6 µM), for the others: at the top dose activity, negative = inhibition, most hits filed as inhibitors. hit rate 0.71% among 290,000. AID 2451; also: potency is read from the fitted curve at half-maximal effect; % is scaled to controls: 0 for no effect and ±100 for the full control effect; nearly all actives have a fitted effect of over 55% in size
Target sequence (A8B2U2 whole entry, looked up): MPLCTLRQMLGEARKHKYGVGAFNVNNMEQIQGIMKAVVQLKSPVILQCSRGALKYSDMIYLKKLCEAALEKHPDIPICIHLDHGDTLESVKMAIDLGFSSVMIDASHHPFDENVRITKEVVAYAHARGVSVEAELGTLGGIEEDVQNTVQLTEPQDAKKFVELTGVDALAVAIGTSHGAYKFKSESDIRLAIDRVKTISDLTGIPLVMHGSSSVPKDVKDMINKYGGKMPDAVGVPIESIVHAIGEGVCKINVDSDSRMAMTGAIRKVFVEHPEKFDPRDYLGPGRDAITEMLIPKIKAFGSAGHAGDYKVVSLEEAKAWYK
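Giardia FBPA (40 nM reagent) was preincubated 10 min at RT with compound (up to 57.5 uM final), then substrate plus GAPDH/TPI/NAD/arsenate coupling system with diaphorase/resazurin was added; resorufin fluorescence (525/598 nm) was read after 20 min.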
Shiga inhibitor: inhibitors of Shiga toxin in Vero cells. Vero cells, Shiga toxin protein synthesis inhibition reporter. inhibition, % at 38.7 µM. hit rate 9.2% among 290,000. AID 2315; in the data active = inhibition mostly above about 28%, no sharp cut-off; inactive = mostly below about 43%; also: 0% is about no effect
TbPYK inhibitor: blocks Trypanosoma brucei pyruvate kinase; Q57TT1; TbPYK enzyme, Kinase-Glo Plus ATP luminescence, 45 min; Potency, µM (titrated, usually from 76.8 µM), for inactives: top-dose activity, negative = inhibition, most hits filed as inhibitors; hit rate 0.12% among 410,000; also: potency is read from the fitted curve at half-maximal effect; % is scaled to controls: 0 for no effect and ±100 for the full control effect; nearly all actives have a fitted effect of over 50% in size
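Glycolytic pyruvate kinase of T. brucei was incubated with substrate, test compound and 130 uM ADP for 45 minutes at room temperature. Luminescent Kinase-Glo Plus signal was measured after 10 minutes.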
* = called active by the depositor; [ ] = another dose, or the depositor's remark. Unless noted, calls follow the shape of the dose curve; as a rule, active = well fitted curve in the direction sought with a large enough effect; inconclusive = small, poorly fitted or top-dose-only effect, or another doubt; inactive = no such curve, though single readings can be large; an effect the other way counts as inactive or inconclusive.

Results for O=C1CSC(c2ccccn2)N1c1ccc(C(F)(F)F)cc1 (stereo unspecified) ?
Cycloheximide cs: -4.9; LmPK inhibitor: 4.3%; RE007 growth inh: -3.0%; FBPA Giardia inh: -1.6%; Shiga inhibitor: 9.7; TbPYK inhibitor: -1.3%

How did C=CCOC(=O)c1sc(NC(=O)c2ccco2)nc1C do in these assays?
Cycloheximide cs: 27.9*; LmPK inhibitor: -26.3%; RE007 growth inh: inconclusive; FBPA Giardia inh: 2.1%; Shiga inhibitor: 127.9*; TbPYK inhibitor: -7.5%

What do the screens show for `CC1CCCN(S(=O)(=O)c2cc3c4c(c2)C(C)C(=O)N4CCC3)C1` (stereo unspecified)?
Cycloheximide cs: -1.7; LmPK inhibitor: 9.2%; RE007 growth inh: 5.2%; Shiga inhibitor: -3.7; TbPYK inhibitor: 2.2%

How did COc1ccccc1N1CCN(C(=O)Cn2c(=O)nc(-c3ccccc3)c3ccccc32)CC1 do in these assays?
TbPYK inhibitor: -3.1%

Results for CN(C)c1ccc(CC(=O)N2CCCCC2c2cc(C(=O)Nc3cccc4c3CCCC4)no2)cc1 (stereo unspecified) ?
RE007 growth inh: -18.4%; TbPYK inhibitor: 1.0%

How did CCOc1ccc(-c2nc3ccccc3c(=O)o2)cc1 do in these assays?
Cycloheximide cs: 15.2*; LmPK inhibitor: inconclusive; RE007 growth inh: -7.8%; FBPA Giardia inh: -2.5%; Shiga inhibitor: 20.5; TbPYK inhibitor: -8.8%

How did COc1ccc(/C=N/N=C(\N)c2nonc2N)cc1OC do in these assays?
Cycloheximide cs: 31.0*; LmPK inhibitor: -1.6%; RE007 growth inh: -10.7%; FBPA Giardia inh: -2.1%; Shiga inhibitor: 108.1*; TbPYK inhibitor: -5.1%

How did Cc1cc(Cl)c2oc(C(=O)N3CCOCC3)c(C)c2c1 do in these assays?
RE007 growth inh: -9.2%; TbPYK inhibitor: -0.6%

How did CN(C)Cc1ccccc1-c1cncnc1Nc1ccccc1 do in these assays?
FBPA Giardia inh: 3.4%

Results for CC1Cc2ccccc2N1C(=O)c1ccc2snnc2c1 (stereo unspecified) ?
Cycloheximide cs: -5.1; LmPK inhibitor: 1.9%; RE007 growth inh: -4.1%; FBPA Giardia inh: -1.0%; Shiga inhibitor: -20.1; TbPYK inhibitor: 12.0%

Results for O=C1CCCCC1Sc1nnc(Nc2ccccc2)s1 (stereo unspecified) ?
Cycloheximide cs: 38.3*; LmPK inhibitor: -0.7%; RE007 growth inh: 0.9%; FBPA Giardia inh: -15.3%; Shiga inhibitor: 98.8*; TbPYK inhibitor: 0.9%

How did COc1ccc(C2CN=NC2C(=O)c2ccccc2)cc1 (stereo unspecified) do in these assays?
Cycloheximide cs: 20.5*; LmPK inhibitor: 8.3%; FBPA Giardia inh: 0.3%; Shiga inhibitor: 25.6*; TbPYK inhibitor: 7.4%

Results for Cc1ccc(NC(=O)C2CCCN(C(=O)c3ccc(Cl)cc3)C2)cc1 (stereo unspecified) ?
Cycloheximide cs: 47.7; LmPK inhibitor: 3.0%; RE007 growth inh: 9.4%; FBPA Giardia inh: 6.3%; Shiga inhibitor: 69.7*; TbPYK inhibitor: -3.1%

How did O=C(CCS(=O)(=O)c1ccccc1)NC1CCCCC1 do in these assays?
Cycloheximide cs: 59.4*; LmPK inhibitor: -8.2%; RE007 growth inh: 7.5%; Shiga inhibitor: 90.4*; TbPYK inhibitor: 0.0%

What do the screens show for `COC(=O)CCC(=O)c1oc2ccccc2c1N`?
Cycloheximide cs: 42.3*; LmPK inhibitor: -0.5%; RE007 growth inh: -11.2%; FBPA Giardia inh: 7.3%; Shiga inhibitor: 89.1*; TbPYK inhibitor: -8.9%

Results for Cc1cccc([N+](=O)[O-])c1 ?
RE007 growth inh: -5.9%; TbPYK inhibitor: 1.7%

Results for O=C(CCOc1ccccc1)Nc1ccnn1C1CCN(C(=O)CCC(F)(F)F)CC1 ?
Cycloheximide cs: 23.5*; LmPK inhibitor: 7.3%; RE007 growth inh: 0.3%; Shiga inhibitor: 24.9; TbPYK inhibitor: 4.4%

How did O=C(O)c1ccc(N/N=C/c2ccc(OC(=O)c3ccccc3Cl)cc2)cc1 do in these assays?
Cycloheximide cs: 20.7*; LmPK inhibitor: 1.2%; RE007 growth inh: 14.9%; FBPA Giardia inh: 8.9%; Shiga inhibitor: 19.4; TbPYK inhibitor: -9.9%

What do the screens show for `CN(C)S(=O)(=O)c1cccc(-c2nnc3n2CCCCC3)c1`?
Cycloheximide cs: -2.6; LmPK inhibitor: 0.7%; RE007 growth inh: 8.3%; FBPA Giardia inh: -0.4%; Shiga inhibitor: 1.2; TbPYK inhibitor: -1.0%

How did O=C(NNCc1ccc(O)cc1)c1ccccc1Cl do in these assays?
Cycloheximide cs: 45.5*; LmPK inhibitor: 1.4%; RE007 growth inh: 3.9%; FBPA Giardia inh: 14.8%; Shiga inhibitor: 38.8*; TbPYK inhibitor: 4.0%

How did CC(=O)c1ccc(NC(=O)c2cc(Cl)sc2Cl)cc1 do in these assays?
Cycloheximide cs: 39.7*; LmPK inhibitor: -0.8%; RE007 growth inh: inconclusive; FBPA Giardia inh: -6.8%; Shiga inhibitor: 31.6*; TbPYK inhibitor: 0.5%

Results for CCCN(CC1CCCO1)C(=O)c1cc(COc2ccc(F)cc2F)on1 (stereo unspecified) ?
Cycloheximide cs: 7.9; LmPK inhibitor: 3.7%; RE007 growth inh: 5.5%; FBPA Giardia inh: -0.8%; Shiga inhibitor: 22.2; TbPYK inhibitor: 1.3%

Results for O=C(Nc1nc2ccccc2n1CCOc1ccc(Cl)cc1)c1ccco1 ?
Cycloheximide cs: 20.1*; LmPK inhibitor: 17.1%; RE007 growth inh: -21.6%; FBPA Giardia inh: 18.1%; Shiga inhibitor: 48.8; TbPYK inhibitor: 6.8%

What do the screens show for `COc1ccc(OCCC(=O)OCC(=O)NCc2ccc(F)cc2)cc1`?
Cycloheximide cs: -1.7; LmPK inhibitor: 4.5%; RE007 growth inh: -21.2%; FBPA Giardia inh: -2.1%; Shiga inhibitor: -5.9; TbPYK inhibitor: -2.6%

How did COC(=O)CCCC(=O)N1CCC(n2nccc2NC(=O)CCOc2ccccc2)CC1 do in these assays?
Cycloheximide cs: 21.4*; LmPK inhibitor: -8.1%; RE007 growth inh: 1.3%; FBPA Giardia inh: 2.4%; Shiga inhibitor: 34.2; TbPYK inhibitor: 6.6%

Results for O=C(Nc1ccccc1O)c1cc2cc(Br)ccc2oc1=O ?
Cycloheximide cs: 28.0*; LmPK inhibitor: 0.4%; FBPA Giardia inh: -3.7%; Shiga inhibitor: 114.3*; TbPYK inhibitor: 5.6%

What do the screens show for `Cn1ncc([N+](=O)[O-])c1C(=O)Nc1ccc(-c2nc3ccccc3o2)cc1`?
Cycloheximide cs: 23.8*; LmPK inhibitor: 1.7%; RE007 growth inh: -12.6%; FBPA Giardia inh: 0.1%; Shiga inhibitor: 41.1*; TbPYK inhibitor: 3.0%

Results for O=C(CCN1C(=O)c2ccccc2C1=O)Nc1ccc2c(c1)OCCO2 ?
Cycloheximide cs: 18.1*; LmPK inhibitor: -6.7%; RE007 growth inh: -0.9%; FBPA Giardia inh: -8.8%; Shiga inhibitor: active; TbPYK inhibitor: -2.4%

What do the screens show for `CCOc1ccccc1/C=N/Nc1ccccc1[N+](=O)[O-]`?
Cycloheximide cs: -1.6; LmPK inhibitor: -7.8%; RE007 growth inh: -11.4%; FBPA Giardia inh: 1.9%; Shiga inhibitor: -18.4; TbPYK inhibitor: -3.0%

Screening results: PubChem, National Center for Advancing Translational Sciences (NCATS)
